Holding throughout (assay): DAPPL (digital affinity profiling via proximity ligation, sequencing); 10 mM Tris-HCl pH 7.5, 50 mM NaCl, 1 mM DTT, 4% glycerol, room temperature, 30 min; GST-TFs on glutathione beads, 16-mer random dsDNA library, 0.1% formaldehyde crosslink after washing; high values mean tight binding
For test [1], the target named is T1, FEV (Homo sapiens, UniProt Q99581 1-238).
T1 sequence: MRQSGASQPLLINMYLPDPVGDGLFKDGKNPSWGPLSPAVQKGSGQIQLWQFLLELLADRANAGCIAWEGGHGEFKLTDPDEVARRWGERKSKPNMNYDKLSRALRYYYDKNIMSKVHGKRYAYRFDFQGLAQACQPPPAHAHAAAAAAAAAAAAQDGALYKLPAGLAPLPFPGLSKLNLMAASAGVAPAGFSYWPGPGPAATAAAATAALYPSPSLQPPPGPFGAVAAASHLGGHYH
The conditions noted are these: protein: recombinant; tags: N-terminal GST; dsDNA, one strand shown. An outline of the steps: (§1)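 Binding signal is each hexamer's read frequency for a factor divided by its frequency in the tag-only sample. The factors were GST-fused human transcription factors from yeast, captured on glutathione beads, DNA-barcoded and pooled with that sample. Pools were incubated with 200 nmole of a random double-stranded 16-mer DNA library in Tris/NaCl/DTT/glycerol buffer at room temperature for 30 min, then washed, crosslinked with 0.1% formaldehyde, proximity-ligated with BsaI/T4 ligase (1 h, 37 °C), PCR-amplified and sequenced on an Illumina NextSeq500.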

For test [2], the target named is ETV5 (Homo sapiens, UniProt P41161 1-510). The settings on record: protein: recombinant; tags: N-terminal GST; dsDNA, one strand shown. An outline of the steps: as §1
Sequence of ETV5 (P41161 whole entry): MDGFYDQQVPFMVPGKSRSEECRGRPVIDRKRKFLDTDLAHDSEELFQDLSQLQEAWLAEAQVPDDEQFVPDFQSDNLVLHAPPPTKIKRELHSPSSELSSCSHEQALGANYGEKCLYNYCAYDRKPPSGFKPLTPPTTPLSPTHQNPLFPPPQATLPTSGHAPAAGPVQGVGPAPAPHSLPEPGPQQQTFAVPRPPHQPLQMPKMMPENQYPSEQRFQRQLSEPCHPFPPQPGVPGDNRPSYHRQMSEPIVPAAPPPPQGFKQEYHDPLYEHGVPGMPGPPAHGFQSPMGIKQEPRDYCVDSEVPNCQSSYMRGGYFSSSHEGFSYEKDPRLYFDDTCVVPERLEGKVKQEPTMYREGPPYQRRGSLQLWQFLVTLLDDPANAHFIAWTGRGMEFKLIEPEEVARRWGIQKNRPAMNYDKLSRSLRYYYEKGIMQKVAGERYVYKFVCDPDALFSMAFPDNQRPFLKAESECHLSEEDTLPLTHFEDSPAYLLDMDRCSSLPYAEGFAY
For test [3], the target named is HSF1 (Homo sapiens, UniProt Q00613 1-529). The conditions noted are these: protein: recombinant; tags: N-terminal GST; chain copies: 3; dsDNA, one strand shown. The essentials:
as §1

The target in test [4] is T2, SPIC (Homo sapiens, UniProt Q8N5J4 1-248).
T2 sequence: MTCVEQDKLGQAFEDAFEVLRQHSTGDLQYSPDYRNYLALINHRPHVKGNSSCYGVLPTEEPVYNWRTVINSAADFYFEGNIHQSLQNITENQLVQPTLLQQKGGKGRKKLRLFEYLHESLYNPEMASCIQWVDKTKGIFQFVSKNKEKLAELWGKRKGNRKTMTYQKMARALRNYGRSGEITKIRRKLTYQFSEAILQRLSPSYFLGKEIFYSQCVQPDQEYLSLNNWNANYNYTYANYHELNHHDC
The conditions noted are these: protein: recombinant; tags: N-terminal GST; dsDNA, one strand shown. The essentials:
as §1

Test [5] deals with ELF4 (Homo sapiens, UniProt Q99607 1-663). The settings on record: protein: recombinant; tags: N-terminal GST; dsDNA, one strand shown. The essentials: as §1
Sequence of ELF4 (Q99607 whole entry): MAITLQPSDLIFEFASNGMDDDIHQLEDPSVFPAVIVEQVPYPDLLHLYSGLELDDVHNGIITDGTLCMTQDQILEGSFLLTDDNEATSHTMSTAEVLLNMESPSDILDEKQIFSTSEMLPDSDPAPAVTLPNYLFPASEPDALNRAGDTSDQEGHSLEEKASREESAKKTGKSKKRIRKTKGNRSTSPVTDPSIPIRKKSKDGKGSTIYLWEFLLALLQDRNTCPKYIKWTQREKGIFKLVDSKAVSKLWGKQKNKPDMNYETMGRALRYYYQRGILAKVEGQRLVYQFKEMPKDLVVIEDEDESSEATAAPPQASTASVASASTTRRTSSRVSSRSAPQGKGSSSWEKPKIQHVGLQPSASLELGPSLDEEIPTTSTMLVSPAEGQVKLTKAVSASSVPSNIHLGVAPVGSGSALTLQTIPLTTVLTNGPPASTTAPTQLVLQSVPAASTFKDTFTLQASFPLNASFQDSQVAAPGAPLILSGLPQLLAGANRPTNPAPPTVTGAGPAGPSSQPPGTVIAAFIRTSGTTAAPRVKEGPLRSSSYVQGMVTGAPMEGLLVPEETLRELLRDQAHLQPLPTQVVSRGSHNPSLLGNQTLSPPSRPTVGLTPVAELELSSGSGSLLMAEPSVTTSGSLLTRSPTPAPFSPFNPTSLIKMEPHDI
Test [6] concerns the target T3, ELK4 (Homo sapiens, UniProt P28324-2 1-405).
T3 sequence: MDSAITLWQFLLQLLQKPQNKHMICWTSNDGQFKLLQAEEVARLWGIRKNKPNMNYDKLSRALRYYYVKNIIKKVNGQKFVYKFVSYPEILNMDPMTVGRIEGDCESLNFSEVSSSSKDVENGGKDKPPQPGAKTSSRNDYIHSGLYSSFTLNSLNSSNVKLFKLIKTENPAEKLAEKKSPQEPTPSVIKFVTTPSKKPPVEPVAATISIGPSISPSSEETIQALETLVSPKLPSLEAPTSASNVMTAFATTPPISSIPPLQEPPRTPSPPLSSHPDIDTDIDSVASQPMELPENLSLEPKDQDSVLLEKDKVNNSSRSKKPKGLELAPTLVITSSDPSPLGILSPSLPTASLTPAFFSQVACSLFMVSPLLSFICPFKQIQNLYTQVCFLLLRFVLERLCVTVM
The conditions noted are these: protein: recombinant; tags: N-terminal GST; dsDNA, one strand shown. An outline of the steps:
as §1

The target of test [7] is T4, ETV2 (Homo sapiens, UniProt O00321 1-342).
T4 sequence: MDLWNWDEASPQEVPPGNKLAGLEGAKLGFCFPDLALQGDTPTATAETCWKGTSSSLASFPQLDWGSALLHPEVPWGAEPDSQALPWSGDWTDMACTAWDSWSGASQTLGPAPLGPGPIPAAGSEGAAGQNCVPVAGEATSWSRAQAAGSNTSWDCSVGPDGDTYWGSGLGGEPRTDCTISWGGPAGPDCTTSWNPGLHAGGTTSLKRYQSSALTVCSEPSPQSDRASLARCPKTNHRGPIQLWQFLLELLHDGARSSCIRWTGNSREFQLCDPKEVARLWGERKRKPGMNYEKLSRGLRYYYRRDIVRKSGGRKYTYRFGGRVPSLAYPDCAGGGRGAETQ
The conditions noted are these: protein: recombinant; tags: N-terminal GST; dsDNA, one strand shown. An outline of the steps: as §1

Test [8] concerns the target T5, ELF3 (Homo sapiens, UniProt P78545 1-371).
T5 sequence: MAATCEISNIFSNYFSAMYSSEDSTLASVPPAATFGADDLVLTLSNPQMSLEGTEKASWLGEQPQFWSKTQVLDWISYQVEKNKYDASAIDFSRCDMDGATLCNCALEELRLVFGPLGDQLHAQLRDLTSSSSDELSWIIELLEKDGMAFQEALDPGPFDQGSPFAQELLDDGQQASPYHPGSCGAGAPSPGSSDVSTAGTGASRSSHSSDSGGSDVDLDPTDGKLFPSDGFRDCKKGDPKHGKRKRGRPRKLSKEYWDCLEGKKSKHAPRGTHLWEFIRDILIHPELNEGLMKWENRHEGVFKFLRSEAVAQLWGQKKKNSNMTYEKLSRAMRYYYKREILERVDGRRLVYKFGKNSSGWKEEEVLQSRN
The conditions noted are these: protein: recombinant; tags: N-terminal GST; dsDNA, one strand shown. An outline of the steps: as §1

The target of test [9] is CRX (Homo sapiens, UniProt O43186 1-299). The settings on record: protein: recombinant; tags: N-terminal GST; dsDNA, one strand shown. An outline of the steps: as §1
Sequence of CRX (O43186 whole entry): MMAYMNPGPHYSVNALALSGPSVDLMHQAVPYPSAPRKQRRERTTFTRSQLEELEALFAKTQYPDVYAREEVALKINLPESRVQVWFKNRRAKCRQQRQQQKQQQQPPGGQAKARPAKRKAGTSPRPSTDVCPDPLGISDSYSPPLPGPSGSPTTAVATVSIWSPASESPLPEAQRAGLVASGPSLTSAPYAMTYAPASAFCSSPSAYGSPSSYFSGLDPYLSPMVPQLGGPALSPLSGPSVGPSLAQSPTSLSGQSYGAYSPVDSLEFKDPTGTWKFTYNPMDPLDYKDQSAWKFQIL
Test [10] addresses ETV1 (Homo sapiens, UniProt P50549 1-477). The settings on record: protein: recombinant; tags: N-terminal GST; dsDNA, one strand shown. An outline of the steps: as §1
Test [11] concerns the target T6, ERF (Homo sapiens, UniProt P50548 1-548).
T6 sequence: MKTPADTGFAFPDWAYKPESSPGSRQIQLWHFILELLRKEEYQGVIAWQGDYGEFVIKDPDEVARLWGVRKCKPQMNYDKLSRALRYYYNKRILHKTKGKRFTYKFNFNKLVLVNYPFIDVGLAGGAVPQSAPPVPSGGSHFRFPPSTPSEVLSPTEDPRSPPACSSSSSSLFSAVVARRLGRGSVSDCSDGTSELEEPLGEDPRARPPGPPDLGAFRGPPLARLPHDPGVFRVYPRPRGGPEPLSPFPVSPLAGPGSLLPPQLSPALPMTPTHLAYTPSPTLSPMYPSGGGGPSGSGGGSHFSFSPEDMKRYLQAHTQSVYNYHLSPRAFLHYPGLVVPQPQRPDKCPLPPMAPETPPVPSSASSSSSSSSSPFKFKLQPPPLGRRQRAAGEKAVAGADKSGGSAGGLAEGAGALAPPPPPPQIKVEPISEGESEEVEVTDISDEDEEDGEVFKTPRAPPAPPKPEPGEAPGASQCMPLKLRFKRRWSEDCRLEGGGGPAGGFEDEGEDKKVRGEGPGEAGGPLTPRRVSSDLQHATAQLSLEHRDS
The settings on record: protein: recombinant; tags: N-terminal GST; dsDNA, one strand shown. An outline of the steps:
as §1

Test [12] addresses T7, ETV3L (Homo sapiens, UniProt Q6ZN32 1-361).
T7 sequence: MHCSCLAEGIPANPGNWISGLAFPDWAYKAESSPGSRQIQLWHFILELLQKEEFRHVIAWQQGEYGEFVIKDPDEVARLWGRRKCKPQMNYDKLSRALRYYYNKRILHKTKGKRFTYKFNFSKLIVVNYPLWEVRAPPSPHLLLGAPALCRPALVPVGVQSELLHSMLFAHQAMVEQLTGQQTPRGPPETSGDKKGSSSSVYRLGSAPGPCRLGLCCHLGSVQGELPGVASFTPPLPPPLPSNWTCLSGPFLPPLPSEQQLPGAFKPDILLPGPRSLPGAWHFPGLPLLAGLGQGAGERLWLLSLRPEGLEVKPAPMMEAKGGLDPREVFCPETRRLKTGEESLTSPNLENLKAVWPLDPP
The settings on record: protein: recombinant; tags: N-terminal GST; dsDNA, one strand shown. The essentials:
as §1

Test [13] addresses T8, ETS2 (Homo sapiens, UniProt P15036 1-469).
T8 sequence: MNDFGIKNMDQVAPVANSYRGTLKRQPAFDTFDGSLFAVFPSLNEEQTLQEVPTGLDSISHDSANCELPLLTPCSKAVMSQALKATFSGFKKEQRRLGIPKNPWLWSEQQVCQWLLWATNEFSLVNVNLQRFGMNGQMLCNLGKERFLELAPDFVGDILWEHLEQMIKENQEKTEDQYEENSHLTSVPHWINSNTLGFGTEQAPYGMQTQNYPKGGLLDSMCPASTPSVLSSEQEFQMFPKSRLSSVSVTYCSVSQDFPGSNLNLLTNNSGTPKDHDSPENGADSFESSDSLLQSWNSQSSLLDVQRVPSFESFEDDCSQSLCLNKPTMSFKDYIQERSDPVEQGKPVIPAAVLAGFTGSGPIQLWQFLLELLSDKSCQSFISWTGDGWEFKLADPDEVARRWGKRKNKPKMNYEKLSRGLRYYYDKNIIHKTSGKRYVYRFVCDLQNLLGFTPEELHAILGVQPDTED
The conditions noted are these: protein: recombinant; tags: N-terminal GST; dsDNA, one strand shown. The essentials:
as §1

Test [14] addresses T9, SPDEF (Homo sapiens, UniProt O95238 1-335).
T9 sequence: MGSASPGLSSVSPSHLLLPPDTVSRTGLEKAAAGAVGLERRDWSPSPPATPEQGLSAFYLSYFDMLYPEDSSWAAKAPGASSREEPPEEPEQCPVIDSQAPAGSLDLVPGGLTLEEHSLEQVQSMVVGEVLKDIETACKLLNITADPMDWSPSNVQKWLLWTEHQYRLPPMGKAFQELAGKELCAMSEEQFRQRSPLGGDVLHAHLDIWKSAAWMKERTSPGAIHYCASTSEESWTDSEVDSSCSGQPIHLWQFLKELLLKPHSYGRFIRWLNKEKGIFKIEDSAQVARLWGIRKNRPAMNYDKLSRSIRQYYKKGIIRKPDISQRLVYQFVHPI
The settings on record: protein: recombinant; tags: N-terminal GST; dsDNA, one strand shown. The essentials: as §1

For test [15], the target named is T10, ETV7 (Homo sapiens, UniProt Q9Y603 1-341).
T10 sequence: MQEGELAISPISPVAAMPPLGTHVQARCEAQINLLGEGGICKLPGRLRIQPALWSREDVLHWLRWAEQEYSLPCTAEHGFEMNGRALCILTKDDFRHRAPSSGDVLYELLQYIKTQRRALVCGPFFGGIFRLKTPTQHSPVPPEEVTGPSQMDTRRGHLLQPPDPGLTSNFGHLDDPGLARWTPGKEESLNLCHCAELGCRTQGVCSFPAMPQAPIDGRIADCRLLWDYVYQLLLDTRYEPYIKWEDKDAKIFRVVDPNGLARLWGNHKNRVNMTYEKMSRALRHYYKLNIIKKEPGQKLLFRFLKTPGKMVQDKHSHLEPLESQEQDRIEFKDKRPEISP
The conditions noted are these: protein: recombinant; tags: N-terminal GST; dsDNA, one strand shown. An outline of the steps:
as §1

The target in test [16] is T11, ELF5 (Homo sapiens, UniProt Q9UKW6-2 1-255).
T11 sequence: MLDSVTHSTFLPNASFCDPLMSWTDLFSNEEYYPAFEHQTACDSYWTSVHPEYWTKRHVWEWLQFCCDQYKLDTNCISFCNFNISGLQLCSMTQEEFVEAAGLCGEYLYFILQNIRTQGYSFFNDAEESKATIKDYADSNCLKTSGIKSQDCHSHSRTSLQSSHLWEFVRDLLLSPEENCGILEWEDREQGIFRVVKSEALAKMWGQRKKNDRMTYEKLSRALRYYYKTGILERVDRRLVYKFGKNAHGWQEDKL
The conditions noted are these: protein: recombinant; tags: N-terminal GST; dsDNA, one strand shown. The essentials:
as §1

Test [17] deals with T12, ETV3 (Homo sapiens, UniProt P41162-2 1-143).
T12 sequence: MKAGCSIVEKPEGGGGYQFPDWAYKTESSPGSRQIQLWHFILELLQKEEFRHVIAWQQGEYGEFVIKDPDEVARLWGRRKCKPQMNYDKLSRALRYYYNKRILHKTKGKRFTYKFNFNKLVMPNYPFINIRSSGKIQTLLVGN
The settings on record: protein: recombinant; tags: N-terminal GST; dsDNA, one strand shown. An outline of the steps:
as §1

Test [18] concerns the target ETV6 (Homo sapiens, UniProt P41212 1-452). The settings on record: protein: recombinant; tags: N-terminal GST; dsDNA, one strand shown. An outline of the steps:
as §1

Sequence of ETV6 (P41212 whole entry): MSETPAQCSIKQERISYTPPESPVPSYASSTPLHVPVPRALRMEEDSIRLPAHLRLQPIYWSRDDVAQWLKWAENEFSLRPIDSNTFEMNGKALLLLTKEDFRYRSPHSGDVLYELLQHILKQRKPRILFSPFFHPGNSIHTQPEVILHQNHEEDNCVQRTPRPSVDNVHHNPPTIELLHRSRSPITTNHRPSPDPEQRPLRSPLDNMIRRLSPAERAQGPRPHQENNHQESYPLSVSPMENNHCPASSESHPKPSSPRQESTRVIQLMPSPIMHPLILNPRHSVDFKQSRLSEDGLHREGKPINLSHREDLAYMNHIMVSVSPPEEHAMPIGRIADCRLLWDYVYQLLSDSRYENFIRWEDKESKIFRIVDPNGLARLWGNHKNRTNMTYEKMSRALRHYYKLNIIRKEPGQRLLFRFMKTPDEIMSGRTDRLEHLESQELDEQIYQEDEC
Sequence of ETV1 (P50549 whole entry): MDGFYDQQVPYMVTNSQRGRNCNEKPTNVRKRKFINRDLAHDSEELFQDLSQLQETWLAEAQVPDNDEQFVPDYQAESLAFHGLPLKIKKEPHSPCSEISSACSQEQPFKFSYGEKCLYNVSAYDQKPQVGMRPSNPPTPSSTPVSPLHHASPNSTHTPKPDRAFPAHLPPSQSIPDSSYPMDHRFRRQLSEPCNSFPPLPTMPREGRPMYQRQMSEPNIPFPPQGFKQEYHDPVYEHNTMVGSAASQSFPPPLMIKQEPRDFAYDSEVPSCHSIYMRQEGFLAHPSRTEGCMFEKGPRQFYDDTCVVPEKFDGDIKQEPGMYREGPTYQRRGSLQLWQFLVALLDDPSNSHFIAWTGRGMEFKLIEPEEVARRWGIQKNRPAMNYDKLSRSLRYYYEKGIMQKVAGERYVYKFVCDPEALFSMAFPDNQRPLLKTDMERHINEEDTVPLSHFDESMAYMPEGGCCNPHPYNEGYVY
Sequence of HSF1 (Q00613 whole entry): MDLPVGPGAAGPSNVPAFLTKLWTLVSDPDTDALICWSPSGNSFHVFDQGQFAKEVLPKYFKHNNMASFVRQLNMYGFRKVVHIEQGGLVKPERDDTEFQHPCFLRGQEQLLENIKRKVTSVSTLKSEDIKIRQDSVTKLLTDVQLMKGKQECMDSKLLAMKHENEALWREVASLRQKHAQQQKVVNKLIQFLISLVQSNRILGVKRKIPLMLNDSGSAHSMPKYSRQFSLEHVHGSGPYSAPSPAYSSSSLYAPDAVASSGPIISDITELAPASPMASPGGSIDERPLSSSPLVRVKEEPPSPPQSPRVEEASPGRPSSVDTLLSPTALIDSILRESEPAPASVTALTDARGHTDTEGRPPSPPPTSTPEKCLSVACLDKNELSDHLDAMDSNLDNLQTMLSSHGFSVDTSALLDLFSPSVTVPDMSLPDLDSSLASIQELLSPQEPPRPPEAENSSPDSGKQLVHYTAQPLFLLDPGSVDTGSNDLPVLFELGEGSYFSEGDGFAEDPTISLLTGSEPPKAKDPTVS

For the sequence ATCCAT, the binding signal in test [1] was 1.24 fold enrichment (6-mer frequency, TF over GST control); in [2], 1.17 fold enrichment (6-mer frequency, TF over GST control); in [3], 1.23 fold enrichment (6-mer frequency, TF over GST control); in test [4], 1.16 fold enrichment (6-mer frequency, TF over GST control); in [5], 1.13 fold enrichment (6-mer frequency, TF over GST control); in test [6], 1.14 fold enrichment (6-mer frequency, TF over GST control). Moreover, the binding signal is 1.19 fold enrichment (6-mer frequency, TF over GST control) in [7]; 1.32 fold enrichment (6-mer frequency, TF over GST control) in [8]; 1.55 fold enrichment (6-mer frequency, TF over GST control) in test [9]; 1.14 fold enrichment (6-mer frequency, TF over GST control) in test [10]; 1.26 fold enrichment (6-mer frequency, TF over GST control) in [11]; 1.11 fold enrichment (6-mer frequency, TF over GST control) in test [12]. For the same sequence, the binding signal in test [13] is 1.17 fold enrichment (6-mer frequency, TF over GST control); in [14], 1.17 fold enrichment (6-mer frequency, TF over GST control); in test [15], 1.11 fold enrichment (6-mer frequency, TF over GST control); in [16], 1.09 fold enrichment (6-mer frequency, TF over GST control); in [17] it was 1.19 fold enrichment (6-mer frequency, TF over GST control); in [18] it was 1.09 fold enrichment (6-mer frequency, TF over GST control).

These data come from paper PMC7862700, “An all-to-all approach to the identification of sequence-specific readers for epigenetic DNA modifications on cytosine”.
